Results filed as inconclusive are left out. Entries that show only a call come without a potency. Calls of active or inactive are those of the source. The call rests on the fitted dose curve; tested in HEK293 reporter line.
assay: qHTS for Inhibitors of the Functional Ribonucleoprotein Complex (vRNP) of Lassa (LASV) Arenavirus: LASV Primary Screen - GLuc reporter signal (AID 1347082); conditions: LASV minigenome vRNP, Gaussia luciferase reporter; series mostly up to 57.5 µM; further: nearly all actives have a fitted effect of over 60% in size

Row | Structure (SMILES) | Potency
1 | CCc1ccc(CCOc2ccc(CC3SC(=O)NC3=O)cc2)nc1 (stereo not drawn) | inactive
2 | CN1CCN(C2=Nc3ccccc3Oc3ccc(Cl)cc32)CC1 | inactive
3 | Cc1oncc1C(=O)Nc1ccc(C(F)(F)F)cc1 | inactive
4 | COc1cc2nc(N3CCN(C(=O)c4ccco4)CC3)nc(N)c2cc1OC | inactive
5 | COC(=O)N[C@H](C(=O)N[C@@H](Cc1ccccc1)[C@@H](O)CN(Cc1ccc(-c2ccccn2)cc1)NC(=O)[C@@H](NC(=O)OC)C(C)(C)C)C(C)(C)C | inactive
6 | CCCCN1C[C@H](O)[C@@H](O)[C@H](O)[C@H]1CO | inactive
7 | CN(C)[C@@H]1C(=O)C(C(N)=O)=C(O)[C@@]2(O)C(=O)C3=C(O)c4c(O)ccc(Cl)c4[C@@H](O)[C@H]3C[C@@H]12 | inactive
8 | NC(=O)C(c1ccccc1)(c1ccccc1)[C@@H]1CCN(CCc2ccc3c(c2)CCO3)C1 | inactive
9 | Cc1cccc(Nc2ccccc2C(=O)O)c1C | inactive
10 | COC(=O)[C@@H]1CC2=CC(=O)CC[C@]2(C)[C@@]23O[C@@H]2C[C@@]2(C)[C@@H](CC[C@@]24CCC(=O)O4)[C@H]13 | inactive
11 | CS(=O)(=O)OCCCCOS(C)(=O)=O | inactive
12 | CC/C(=C(\c1ccccc1)c1ccc(OCCN(C)C)cc1)c1ccccc1 | inactive
13 | CCC1C(=O)OCC1Cc1cncn1C (stereo not drawn) | inactive
14 | OCCN1CCN(CCCN2c3ccccc3Sc3ccc(C(F)(F)F)cc32)CC1 | inactive
15 | Cc1cnc(C(=O)NCCc2ccc(S(=O)(=O)NC(=O)NC3CCCCC3)cc2)cn1 | inactive
16 | CC(c1cc2ccccc2s1)N(O)C(N)=O (stereo not drawn) | inactive
17 | Cn1c(=O)c2c(ncn2CC(O)CO)n(C)c1=O (stereo not drawn) | inactive
18 | O=C(O)P(=O)(O)O | inactive
19 | CC1=C(C(=O)O)N2C(=O)[C@@H](NC(=O)[C@H](N)c3ccccc3)[C@H]2SC1 | inactive
20 | CC[N+](C)(C)c1cccc(O)c1 | inactive

Row | Structure (SMILES) | Potency
21 | CCOC(=O)[C@H](CCc1ccccc1)N[C@@H](C)C(=O)N1[C@H](C(=O)O)C[C@@H]2CCC[C@@H]21 | inactive
22 | Nc1[nH]c(=O)ncc1F | inactive
23 | O=C1[C@H](CC[C@H](O)c2ccc(F)cc2)[C@@H](c2ccc(O)cc2)N1c1ccc(F)cc1 | inactive
24 | C[C@H]1c2cccc(O)c2C(O)=C2C(=O)[C@]3(O)C(O)=C(C(N)=O)C(=O)[C@@H](N(C)C)[C@@H]3[C@@H](O)[C@@H]21 | inactive
25 | CCCN(CCC)CCc1cccc2c1CC(=O)N2 | inactive
26 | CN1CCN(CCCN2c3ccccc3Sc3ccc(Cl)cc32)CC1 | inactive
27 | O=NN(CCCl)C(=O)NC1CCCCC1 | inactive
28 | CCOC(=O)Nc1ccc2c(c1)N(C(=O)CCN1CCOCC1)c1ccccc1S2 | inactive
29 | Oc1ccc(C2CNCCc3c2cc(O)c(O)c3Cl)cc1 (stereo not drawn) | inactive
30 | CC1(C)S[C@@H]2[C@H](NC(=O)C(C(=O)O)c3ccccc3)C(=O)N2[C@H]1C(=O)O (stereo partly drawn) | inactive
31 | CCN(CCO)CCCC(C)Nc1ccnc2cc(Cl)ccc12 (stereo not drawn) | inactive
32 | C[C@]12CC[C@@H]3c4ccc(O)cc4C[C@@H](CCCCCCCCCS(=O)CCCC(F)(F)C(F)(F)F)[C@H]3[C@@H]1CC[C@@H]2O (stereo partly drawn) | inactive
33 | CC(=O)OCC(CCn1cnc2cnc(N)nc21)COC(C)=O | inactive
34 | Cc1c(O)cccc1C(=O)N[C@@H](CSc1ccccc1)[C@H](O)CN1C[C@H]2CCCC[C@H]2C[C@H]1C(=O)NC(C)(C)C | inactive
35 | C=C[C@H]1CN2CC[C@H]1C[C@@H]2[C@@H](O)c1ccnc2ccc(OC)cc12 | inactive
36 | Cc1cn[nH]c1 | inactive
37 | CCOC(=O)c1ncn2c1CN(C)C(=O)c1cc(F)ccc1-2 | inactive
38 | CC(C)NCC(O)COc1ccc(CCOCC2CC2)cc1 (stereo not drawn) | inactive
39 | CCOc1ccccc1OCCN[C@H](C)Cc1ccc(OC)c(S(N)(=O)=O)c1 | inactive

assay: qHTS for Inhibitors of the Functional Ribonucleoprotein Complex (vRNP) of Lassa (LASV) Arenavirus: Viability assay - alamar blue signal for LASV Primary Screen (AID 1347083); conditions: cell viability, alamar blue fluorescence (LASV minigenome counter-screen); series mostly up to 57.5 µM; further: nearly all actives have a fitted effect of over 80% in size

Row | Structure (SMILES) | Potency
40 | CCc1ccc(CCOc2ccc(CC3SC(=O)NC3=O)cc2)nc1 (stereo not drawn) | inactive
41 | CN1CCN(C2=Nc3ccccc3Oc3ccc(Cl)cc32)CC1 | inactive
42 | Cc1oncc1C(=O)Nc1ccc(C(F)(F)F)cc1 | inactive
43 | COc1cc2nc(N3CCN(C(=O)c4ccco4)CC3)nc(N)c2cc1OC | inactive
44 | COC(=O)N[C@H](C(=O)N[C@@H](Cc1ccccc1)[C@@H](O)CN(Cc1ccc(-c2ccccn2)cc1)NC(=O)[C@@H](NC(=O)OC)C(C)(C)C)C(C)(C)C | inactive
45 | CCCCN1C[C@H](O)[C@@H](O)[C@H](O)[C@H]1CO | inactive
46 | CN(C)[C@@H]1C(=O)C(C(N)=O)=C(O)[C@@]2(O)C(=O)C3=C(O)c4c(O)ccc(Cl)c4[C@@H](O)[C@H]3C[C@@H]12 | inactive
47 | NC(=O)C(c1ccccc1)(c1ccccc1)[C@@H]1CCN(CCc2ccc3c(c2)CCO3)C1 | inactive
48 | Cc1cccc(Nc2ccccc2C(=O)O)c1C | inactive
49 | COC(=O)[C@@H]1CC2=CC(=O)CC[C@]2(C)[C@@]23O[C@@H]2C[C@@]2(C)[C@@H](CC[C@@]24CCC(=O)O4)[C@H]13 | inactive
50 | CS(=O)(=O)OCCCCOS(C)(=O)=O | inactive
51 | CC/C(=C(\c1ccccc1)c1ccc(OCCN(C)C)cc1)c1ccccc1 | inactive
52 | CCC1C(=O)OCC1Cc1cncn1C (stereo not drawn) | inactive
53 | OCCN1CCN(CCCN2c3ccccc3Sc3ccc(C(F)(F)F)cc32)CC1 | inactive
54 | Cc1cnc(C(=O)NCCc2ccc(S(=O)(=O)NC(=O)NC3CCCCC3)cc2)cn1 | inactive
55 | CC(c1cc2ccccc2s1)N(O)C(N)=O (stereo not drawn) | inactive
56 | Cn1c(=O)c2c(ncn2CC(O)CO)n(C)c1=O (stereo not drawn) | inactive
57 | O=C(O)P(=O)(O)O | inactive
58 | CC1=C(C(=O)O)N2C(=O)[C@@H](NC(=O)[C@H](N)c3ccccc3)[C@H]2SC1 | inactive
59 | CC[N+](C)(C)c1cccc(O)c1 | inactive

Row | Structure (SMILES) | Potency
60 | CCOC(=O)[C@H](CCc1ccccc1)N[C@@H](C)C(=O)N1[C@H](C(=O)O)C[C@@H]2CCC[C@@H]21 | inactive
61 | Nc1[nH]c(=O)ncc1F | inactive
62 | O=C1[C@H](CC[C@H](O)c2ccc(F)cc2)[C@@H](c2ccc(O)cc2)N1c1ccc(F)cc1 | inactive
63 | C[C@H]1c2cccc(O)c2C(O)=C2C(=O)[C@]3(O)C(O)=C(C(N)=O)C(=O)[C@@H](N(C)C)[C@@H]3[C@@H](O)[C@@H]21 | inactive
64 | CCCN(CCC)CCc1cccc2c1CC(=O)N2 | inactive
65 | CN1CCN(CCCN2c3ccccc3Sc3ccc(Cl)cc32)CC1 | inactive
66 | O=NN(CCCl)C(=O)NC1CCCCC1 | inactive
67 | CCOC(=O)Nc1ccc2c(c1)N(C(=O)CCN1CCOCC1)c1ccccc1S2 | inactive
68 | Oc1ccc(C2CNCCc3c2cc(O)c(O)c3Cl)cc1 (stereo not drawn) | inactive
69 | CC1(C)S[C@@H]2[C@H](NC(=O)C(C(=O)O)c3ccccc3)C(=O)N2[C@H]1C(=O)O (stereo partly drawn) | inactive
70 | CCN(CCO)CCCC(C)Nc1ccnc2cc(Cl)ccc12 (stereo not drawn) | inactive
71 | C[C@]12CC[C@@H]3c4ccc(O)cc4C[C@@H](CCCCCCCCCS(=O)CCCC(F)(F)C(F)(F)F)[C@H]3[C@@H]1CC[C@@H]2O (stereo partly drawn) | inactive
72 | CC(=O)OCC(CCn1cnc2cnc(N)nc21)COC(C)=O | inactive
73 | Cc1c(O)cccc1C(=O)N[C@@H](CSc1ccccc1)[C@H](O)CN1C[C@H]2CCCC[C@H]2C[C@H]1C(=O)NC(C)(C)C | inactive
74 | C=C[C@H]1CN2CC[C@H]1C[C@@H]2[C@@H](O)c1ccnc2ccc(OC)cc12 | inactive
75 | Cc1cn[nH]c1 | inactive
76 | CCOC(=O)c1ncn2c1CN(C)C(=O)c1cc(F)ccc1-2 | inactive
77 | CC(C)NCC(O)COc1ccc(CCOCC2CC2)cc1 (stereo not drawn) | inactive
78 | CCOc1ccccc1OCCN[C@H](C)Cc1ccc(OC)c(S(N)(=O)=O)c1 | inactive
